# Test results from the supplement of paper PMC11732987, “Enantioselective OTUD7B fragment discovery through chemoproteomics screening and high-throughput optimisation” (Communications Chemistry, 2025).
# Values without a mark were called inactive.
# What was measured:
# Assay in all cases: log2 ratio of Biotin-Ahx-Ub-VS probe labelling (fragment/DMSO); higher = less target engagement (more negative = stronger competition), active = hit call of the paper (q ≤ 0.05, log2 ratio ≤ -1)
# Settings in all cases: compound concentration: 200 uM; treatment time: 3 h
# OTUD6B = target: T1, OTUD6B (UniProt Q8N6M0)
# T1 sequence (whole entry): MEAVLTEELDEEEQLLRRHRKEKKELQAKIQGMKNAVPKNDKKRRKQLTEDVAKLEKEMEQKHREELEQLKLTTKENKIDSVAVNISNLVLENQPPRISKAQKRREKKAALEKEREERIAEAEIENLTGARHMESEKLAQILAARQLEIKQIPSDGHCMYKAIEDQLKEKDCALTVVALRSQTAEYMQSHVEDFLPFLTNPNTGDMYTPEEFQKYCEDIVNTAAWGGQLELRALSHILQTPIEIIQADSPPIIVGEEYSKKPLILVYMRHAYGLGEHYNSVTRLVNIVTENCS
# Procedure, shortened: (§1)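 Using Biotin-Ahx-Ub-VS at 0.5 µM final for 1 h, DUBs were labelled in HEK293T lysate (495 µg per sample) that had first been treated in triplicate with fragment at 200 µM or vehicle for 3 h. NeutrAvidin enrichment, LysC and trypsin digestion and diaPASEF LC-MS/MS followed. Spectronaut label-free quantities were global-median-normalised. Values are average log2 fragment/vehicle ratios by unpaired t-test, using proteins with ≥2 unique peptides.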
# OTUD7B = target: T2, OTUD7B (UniProt Q6GQQ9)
# T2 sequence (whole entry): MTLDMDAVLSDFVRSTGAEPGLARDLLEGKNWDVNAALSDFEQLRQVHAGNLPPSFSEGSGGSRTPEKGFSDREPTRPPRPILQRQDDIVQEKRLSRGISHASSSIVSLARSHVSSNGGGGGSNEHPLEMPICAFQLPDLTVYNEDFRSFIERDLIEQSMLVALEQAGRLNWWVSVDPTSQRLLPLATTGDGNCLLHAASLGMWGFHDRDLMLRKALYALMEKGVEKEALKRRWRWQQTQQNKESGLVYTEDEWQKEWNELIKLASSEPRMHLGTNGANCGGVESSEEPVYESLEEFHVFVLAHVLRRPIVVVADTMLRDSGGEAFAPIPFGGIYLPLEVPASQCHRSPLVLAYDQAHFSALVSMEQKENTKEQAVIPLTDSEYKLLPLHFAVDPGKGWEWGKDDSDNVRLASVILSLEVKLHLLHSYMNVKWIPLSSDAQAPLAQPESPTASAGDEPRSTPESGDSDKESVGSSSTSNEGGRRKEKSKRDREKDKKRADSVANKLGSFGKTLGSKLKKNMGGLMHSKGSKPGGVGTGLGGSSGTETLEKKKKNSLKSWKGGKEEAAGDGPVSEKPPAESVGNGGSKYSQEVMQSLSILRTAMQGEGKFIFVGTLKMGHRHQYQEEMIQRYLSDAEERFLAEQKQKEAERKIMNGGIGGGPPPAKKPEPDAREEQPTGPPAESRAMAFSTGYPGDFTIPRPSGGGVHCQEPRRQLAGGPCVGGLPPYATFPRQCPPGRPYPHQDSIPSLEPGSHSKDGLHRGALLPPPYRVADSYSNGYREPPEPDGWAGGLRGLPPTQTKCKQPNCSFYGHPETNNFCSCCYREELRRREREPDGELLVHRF
# Procedure, shortened: as §1
# PRPF8 = PRPF8 (UniProt Q6P2Q9)
# Procedure, shortened: as §1
# PSMD7 = target: T3, PSMD7 (UniProt P51665)
# T3 sequence (whole entry): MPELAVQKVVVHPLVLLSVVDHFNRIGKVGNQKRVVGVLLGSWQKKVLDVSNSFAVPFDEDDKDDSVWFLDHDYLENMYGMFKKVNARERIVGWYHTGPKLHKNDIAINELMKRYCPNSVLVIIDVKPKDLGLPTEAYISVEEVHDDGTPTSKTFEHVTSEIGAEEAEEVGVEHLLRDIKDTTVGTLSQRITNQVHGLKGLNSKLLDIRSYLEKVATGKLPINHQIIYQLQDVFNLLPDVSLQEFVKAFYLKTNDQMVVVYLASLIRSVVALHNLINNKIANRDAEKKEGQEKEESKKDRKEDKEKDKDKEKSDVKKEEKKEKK
# Procedure, shortened: as §1
# UCHL1 = UCHL1 (UniProt P09936)
# Procedure, shortened: as §1
# UCHL3 = target: T4, UCHL3 (UniProt P15374)
# T4 sequence (whole entry): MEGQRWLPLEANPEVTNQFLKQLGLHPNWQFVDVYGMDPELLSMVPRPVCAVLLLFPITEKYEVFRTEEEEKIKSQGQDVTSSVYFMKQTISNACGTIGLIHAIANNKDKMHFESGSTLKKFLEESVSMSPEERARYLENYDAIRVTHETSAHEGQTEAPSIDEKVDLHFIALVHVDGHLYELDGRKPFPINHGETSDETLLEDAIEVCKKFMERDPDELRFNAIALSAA
# Procedure, shortened: as §1
# UCHL5 = target: T5, UCHL5 (UniProt Q9Y5K5)
# T5 sequence (whole entry): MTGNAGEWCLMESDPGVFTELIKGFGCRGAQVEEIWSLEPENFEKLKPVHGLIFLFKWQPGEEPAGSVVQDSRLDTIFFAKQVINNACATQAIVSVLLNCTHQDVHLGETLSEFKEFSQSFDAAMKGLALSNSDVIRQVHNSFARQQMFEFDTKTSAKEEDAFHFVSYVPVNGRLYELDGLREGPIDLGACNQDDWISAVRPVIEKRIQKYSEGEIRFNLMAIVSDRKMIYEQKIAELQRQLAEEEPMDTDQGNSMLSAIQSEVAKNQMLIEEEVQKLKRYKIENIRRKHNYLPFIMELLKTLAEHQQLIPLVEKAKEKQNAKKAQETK
# Procedure, shortened: as §1
# USP10 = USP10 (UniProt Q14694)
# Procedure, shortened: as §1
# USP15 = target: T6, USP15 (UniProt Q9Y4E8)
# T6 sequence (whole entry): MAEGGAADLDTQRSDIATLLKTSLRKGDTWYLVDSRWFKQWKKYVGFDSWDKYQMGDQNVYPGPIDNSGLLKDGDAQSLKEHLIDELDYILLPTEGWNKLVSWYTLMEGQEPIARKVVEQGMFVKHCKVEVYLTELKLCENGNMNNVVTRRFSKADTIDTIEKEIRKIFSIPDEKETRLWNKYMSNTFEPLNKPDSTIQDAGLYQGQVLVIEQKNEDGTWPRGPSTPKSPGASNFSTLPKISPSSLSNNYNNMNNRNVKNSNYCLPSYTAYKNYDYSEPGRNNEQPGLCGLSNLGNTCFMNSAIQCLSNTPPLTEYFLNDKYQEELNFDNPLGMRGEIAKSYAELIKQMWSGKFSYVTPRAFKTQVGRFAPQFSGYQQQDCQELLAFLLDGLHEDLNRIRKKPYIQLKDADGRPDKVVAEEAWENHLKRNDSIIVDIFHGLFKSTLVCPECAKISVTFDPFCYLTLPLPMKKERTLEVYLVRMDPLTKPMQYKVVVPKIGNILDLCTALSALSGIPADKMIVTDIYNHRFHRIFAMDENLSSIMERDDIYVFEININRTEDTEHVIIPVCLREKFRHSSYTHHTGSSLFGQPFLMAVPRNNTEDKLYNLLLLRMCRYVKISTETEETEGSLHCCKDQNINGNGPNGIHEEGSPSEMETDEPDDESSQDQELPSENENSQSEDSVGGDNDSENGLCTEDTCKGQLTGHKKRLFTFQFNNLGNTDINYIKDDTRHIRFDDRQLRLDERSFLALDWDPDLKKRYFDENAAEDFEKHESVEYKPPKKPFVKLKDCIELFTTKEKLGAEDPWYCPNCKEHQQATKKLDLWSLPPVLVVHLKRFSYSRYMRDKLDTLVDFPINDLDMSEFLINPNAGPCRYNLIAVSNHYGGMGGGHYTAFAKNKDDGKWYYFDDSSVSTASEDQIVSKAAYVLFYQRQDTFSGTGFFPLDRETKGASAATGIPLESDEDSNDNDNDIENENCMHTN
# Procedure, shortened: as §1
# USP16 = USP16 (UniProt Q9Y5T5)
# Procedure, shortened: as §1
# USP16, sequence (Q9Y5T5 whole entry, looked up): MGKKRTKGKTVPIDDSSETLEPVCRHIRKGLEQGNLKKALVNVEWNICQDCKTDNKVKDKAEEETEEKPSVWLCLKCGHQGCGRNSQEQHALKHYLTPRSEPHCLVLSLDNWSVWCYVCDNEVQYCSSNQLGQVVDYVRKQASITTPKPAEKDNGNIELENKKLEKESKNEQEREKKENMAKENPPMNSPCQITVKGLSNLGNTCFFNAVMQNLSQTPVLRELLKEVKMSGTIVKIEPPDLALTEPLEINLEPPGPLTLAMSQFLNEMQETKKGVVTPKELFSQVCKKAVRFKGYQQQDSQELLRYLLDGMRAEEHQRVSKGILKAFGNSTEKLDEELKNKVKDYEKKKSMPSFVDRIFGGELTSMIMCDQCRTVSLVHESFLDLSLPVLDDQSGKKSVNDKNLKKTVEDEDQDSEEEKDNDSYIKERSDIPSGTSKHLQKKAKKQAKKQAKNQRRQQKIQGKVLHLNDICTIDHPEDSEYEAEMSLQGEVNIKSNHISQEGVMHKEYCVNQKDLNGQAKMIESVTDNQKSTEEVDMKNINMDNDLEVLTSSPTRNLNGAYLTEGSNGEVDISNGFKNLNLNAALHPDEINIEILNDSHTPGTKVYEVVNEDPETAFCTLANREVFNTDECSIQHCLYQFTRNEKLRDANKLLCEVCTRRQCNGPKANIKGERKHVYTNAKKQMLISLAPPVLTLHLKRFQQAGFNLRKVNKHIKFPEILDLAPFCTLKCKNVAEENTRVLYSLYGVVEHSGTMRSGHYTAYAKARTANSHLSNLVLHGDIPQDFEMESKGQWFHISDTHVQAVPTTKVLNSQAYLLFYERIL
# UCHL1, sequence (P09936 whole entry, looked up): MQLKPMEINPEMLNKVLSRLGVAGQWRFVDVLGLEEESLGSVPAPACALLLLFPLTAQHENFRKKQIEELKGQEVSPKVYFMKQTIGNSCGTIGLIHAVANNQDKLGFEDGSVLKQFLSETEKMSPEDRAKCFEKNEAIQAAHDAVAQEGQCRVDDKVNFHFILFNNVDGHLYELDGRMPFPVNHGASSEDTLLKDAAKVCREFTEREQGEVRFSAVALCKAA
# USP10, sequence (Q14694 whole entry): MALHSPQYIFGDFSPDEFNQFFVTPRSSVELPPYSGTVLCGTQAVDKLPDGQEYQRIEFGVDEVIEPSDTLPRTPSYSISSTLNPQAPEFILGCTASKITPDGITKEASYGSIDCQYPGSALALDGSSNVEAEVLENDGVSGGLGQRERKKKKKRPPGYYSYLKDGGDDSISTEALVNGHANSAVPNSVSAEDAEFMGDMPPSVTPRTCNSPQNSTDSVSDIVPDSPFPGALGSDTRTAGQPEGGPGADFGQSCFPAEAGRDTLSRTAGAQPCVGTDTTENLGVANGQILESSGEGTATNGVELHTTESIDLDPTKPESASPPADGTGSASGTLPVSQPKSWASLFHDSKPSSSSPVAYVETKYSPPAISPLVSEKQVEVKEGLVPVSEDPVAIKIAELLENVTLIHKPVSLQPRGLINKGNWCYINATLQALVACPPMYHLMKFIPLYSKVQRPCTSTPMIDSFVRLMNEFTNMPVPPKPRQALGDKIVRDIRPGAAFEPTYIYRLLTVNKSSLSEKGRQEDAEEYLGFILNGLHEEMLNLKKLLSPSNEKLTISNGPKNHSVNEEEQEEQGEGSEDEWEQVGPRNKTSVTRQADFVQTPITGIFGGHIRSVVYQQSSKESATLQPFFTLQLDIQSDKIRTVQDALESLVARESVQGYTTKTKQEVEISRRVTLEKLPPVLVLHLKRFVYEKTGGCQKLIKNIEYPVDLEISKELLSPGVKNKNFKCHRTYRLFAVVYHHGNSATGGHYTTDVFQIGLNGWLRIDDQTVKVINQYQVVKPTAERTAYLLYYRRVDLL
smiles,measurement,setting,value
Cc1cccc(NC(=O)[C@@H]2CCCN2C(=O)CCl)n1,log2 ratio of Biotin-Ahx-Ub-VS probe labelling,OTUD6B,-0.319
same,log2 ratio of Biotin-Ahx-Ub-VS probe labelling,OTUD7B,-0.29
same,log2 ratio of Biotin-Ahx-Ub-VS probe labelling,PRPF8,-0.0295
same,log2 ratio of Biotin-Ahx-Ub-VS probe labelling,PSMD7,-0.254
same,log2 ratio of Biotin-Ahx-Ub-VS probe labelling,UCHL1,-1.67 (active)
same,log2 ratio of Biotin-Ahx-Ub-VS probe labelling,UCHL3,-0.737
same,log2 ratio of Biotin-Ahx-Ub-VS probe labelling,UCHL5,-0.436
same,log2 ratio of Biotin-Ahx-Ub-VS probe labelling,USP10,-0.09
same,log2 ratio of Biotin-Ahx-Ub-VS probe labelling,USP15,-0.215
same,log2 ratio of Biotin-Ahx-Ub-VS probe labelling,USP16,-0.0941
